# High-throughput results from PubChem.
# Only some compounds are listed: those with a hit (about 3.5% of all), similar ones and a draw of the others.
# ERa SRC1 pot – enhancers of ERα–SRC-1 coactivator binding, primary screen, biochemical, TR-FRET, ERα LBD, low estradiol; 86,000 tested, 1.3% active; TR-FRET ERalpha-LBD/SRC-Cy5 coactivator binding, 2 h; 100 = basal binding, no effect; coactivator binding (% of control), % at 25.6 µM; Estrogen receptor (Homo sapiens), P03372; in the data active = activity above about 200%;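 note: binding measured in presence of low estradiol as agonist stimulus; 0% = peptide alone without receptor and 100% = receptor with peptide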
# MMP-13 inhibitor – human MMP13 inhibitors, primary screen, biochemical, FRET peptide cleavage | inhibition, % at 4 µM | 65,000 tested, 0.07% active | Collagenase 3 (Homo sapiens), P45452 | MMP-13 fTHP FRET cleavage, Mca fluorescence | AID 570, 2006;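 active = inhibition above the mean of compound-free control plate wells plus 3 SD, cut at about 14% in these data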;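 note: 0% = DMSO wells and 100% = wells with reference MMP-13 inhibitor after basal subtraction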
# ERa coact inh – ERα–SRC-1 coactivator interaction inhibitors, primary screen, biochemical, TR-FRET, ERα LBD, estradiol-bound; 86,000 tested, 1.7% active; AID 629, 2007; TR-FRET ER-alpha LBD / SRC-1 peptide; Estrogen receptor (Homo sapiens), P03372; inhibition, % at 25.6 µM; in the data active = inhibition above about 50%;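 note: 0% = receptor plus peptide control and 100% = peptide only without receptor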
# ERb SRC1 inh – inhibitors of ERβ-SRC1 coactivator interaction, primary screen, biochemical, TR-FRET, ERβ LBD, SRC-1 peptide. Estrogen receptor beta (Homo sapiens), Q92731. TR-FRET ER-beta LBD / SRC1-Cy5 peptide binding; receptor agonist-loaded with 1 µM estradiol. inhibition, % at 25.6 µM. 86,000 tested, 1.3% active. AID 633, 2007;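 active = compounds whose percent inhibition of the receptor-coactivator binding signal exceeds about 50% in the single-dose screen, limit read from the data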;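 note: 0% = receptor plus peptide wells without compound and 100% = peptide-only wells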
# Target sequence (Q92731 whole entry, looked up, the tested form may be a part): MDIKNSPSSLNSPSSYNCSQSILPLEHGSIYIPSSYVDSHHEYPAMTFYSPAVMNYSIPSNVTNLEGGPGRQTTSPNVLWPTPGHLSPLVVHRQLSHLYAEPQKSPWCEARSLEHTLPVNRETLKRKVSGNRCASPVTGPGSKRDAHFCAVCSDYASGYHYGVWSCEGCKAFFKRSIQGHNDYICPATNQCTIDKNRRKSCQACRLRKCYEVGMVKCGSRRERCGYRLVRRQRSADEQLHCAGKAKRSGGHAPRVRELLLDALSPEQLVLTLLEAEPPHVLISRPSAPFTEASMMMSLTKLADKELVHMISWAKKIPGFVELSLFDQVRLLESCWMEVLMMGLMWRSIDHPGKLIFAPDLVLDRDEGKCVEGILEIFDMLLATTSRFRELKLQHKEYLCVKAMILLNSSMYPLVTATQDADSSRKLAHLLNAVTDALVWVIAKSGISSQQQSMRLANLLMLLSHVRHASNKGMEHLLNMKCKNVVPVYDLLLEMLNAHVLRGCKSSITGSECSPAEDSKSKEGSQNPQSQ
# MT1-MMP txn act – MT1-MMP promoter reporter activation – cell-based, luciferase luminescence, primary screen | HT1080 MT1-MMP promoter luciferase reporter, overnight; active compounds read high | activation factor at 10 µM | 86,000 tested, 0.16% active;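 active = activation factor of at least 2 for MT1-MMP transcription at 10 µM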
# Smad3 inh – Smad3/FoxH1 peptide binding inhibitors, primary screen, biochemical, TR-FRET | Mothers against decapentaplegic homolog 3 (Homo sapiens), P84022 | inhibition, % at 25 µM | TR-FRET Smad3/Dy647-FoxH1 peptide binding, europium anti-His | AID 630, 2007 | 88,000 tested, 0.29% active;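 active = compounds that reduce the energy-transfer binding signal between the protein and its labelled peptide by more than half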;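 note: 0% = Smad3 plus labelled peptide maximal FRET and 100% = peptide-only background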
# * = called active by the depositor; x = not tested or not shown; [ ] = dose if it differs, or a comment.
SMILES,ERa SRC1 pot,MMP-13 inhibitor,ERa coact inh,ERb SRC1 inh,MT1-MMP txn act,Smad3 inh
CN(C)c1ccc(NC(=O)c2cc3c(=O)n4ccccc4nc3n2C)cc1,23,-12,100*[fluorescence artefact?],93*[fluorescence artefact?],0.9,1
COc1ccc(CCNC(=O)c2ccc3c(=O)n(Cc4ccco4)c(=S)[nH]c3c2)cc1OC,75,-2,61*[fluorescence artefact?],40,1.1,-2
NS(=O)(=O)c1ccc(N=Nc2ccc(O)c(C(=O)O)c2)cc1,x,x,x,x,x,19
COc1ccccc1OCc1nc(C#N)c(NCc2ccco2)o1,105,-1,10,15,1,-8
O=C(Nc1ccc(Cl)cc1C(=O)O)c1ccc2c(c1)C(=O)N(Cc1ccco1)C2=O,x,7,x,x,x,x
O=c1c2cc(N3CCOCC3)ccc2[nH]c(=S)n1Cc1ccc(Cl)cc1,118,x,13,11,1.4,2
Cc1cc(NC(=O)CCCC(=O)O)nc(C)n1,122,7,-3,-5,1.1,8
Brc1cccc(-c2nc(-c3ccncc3)no2)c1,84,4,2,6,1.3,-22
C(=N\n1cnnc1)/c1ccc2ncccc2c1,97,-5,-8,-7,1.1,-1
CCC1=Nc2ccccc2NC2=C1C(=O)CCC2,71,-1,9,5,1.2,11
Cc1ccccc1OCC(O)Cn1c(SC(C)C)nc2c1c(=O)[nH]c(=O)n2C (centres undefined),95,0,-10,-12,1.2,0
COc1ccc(OC)c(S(=O)(=O)N(C)CC(=O)Nc2ccc3c(c2)OCCO3)c1,103,1,4,8,1.1,-15
Cc1ccc(S(=O)(=O)N2CCOCC2)c(C)c1-n1cnnn1,124,-4,-13,-21,0.9,8
Cc1cc(Cl)ccc1OCC(=O)OC(C)C(=O)N(C)C (centres undefined),60,3,51*,57*,1.2,0
O=C(Cn1cnc2c(cnn2-c2ccc(F)cc2)c1=O)NCC1CCCO1 (centres undefined),200*,-6,1,-5,1.1,-6
CCOC(=O)c1cc(C)sc1NC(=O)CCC(=O)O,108,x,-1,2,1,5
CC12CCC(=O)N1C(C(=O)OCC(=O)Nc1sccc1C#N)CS2 (centres undefined),37,-2,91*[fluorescence artefact?],68*,1,14
O=C(c1cccc(F)c1)N1CCN(C(=O)c2cc3ncc(Br)cn3n2)CC1,66,x,55*,59*,1.2,-18
Cc1ccc2[nH]c(=O)c(-c3nc4ccccn4c3NCc3ccco3)cc2c1,115,x,53*,22,1.2,-2
Cc1nn(C(=O)c2ccco2)c(C)c1CN1C(=O)c2ccccc2C1=O,200*[fluorescence artefact?],2,28,8,1.1,1
O=C(Nc1ccc2c(c1)OCO2)Nc1ccc(Br)cn1,228*,3,15,33,1.1,0
c1ccc(-c2nc(N3CCN(c4ccccc4)CC3)nc(-n3ccnc3)n2)cc1,185,9,83*[fluorescence artefact?],29,1.1,3
O=C(c1cc2nc(-c3ccco3)cc(C(F)(F)F)n2n1)N1CCCc2ccccc21,101,-2,14,15,1.1,-2
Cc1ccc(C)c(SCC(=O)OCC(=O)c2ccco2)c1,70,3,65*,63*,1.1,7
COc1ccc2c(-c3ccccc3)cc3nnnn3c2c1,206*,8,17,16,1.1,-1
COc1ccc2nc(SCC(=O)Nc3ccc(S(=O)(=O)N4CCCC4)cc3)c(C#N)cc2c1,509*[fluorescence artefact?],-6,19,40,0.9,11
O=C(c1ccco1)N1CCN(C(=O)c2cc(-c3ccccc3)nc3ccccc23)CC1,95,x,-3,-16,1.2,-1
COc1ccccc1OCC(=O)Nc1nc(-c2ccc(S(=O)(=O)N3CCOCC3)cc2)cs1,217*[fluorescence artefact?],x,27,15,1.1,-13
COc1c(C)cccc1C(=O)Nc1ccc(N2CCOCC2)c(Cl)c1,110,x,-1,-1,2.2*,-1
Cc1nn(C)c(C)c1/C=C/C(=O)c1cccs1,105,x,-9,-2,1.8,9
